An excerpt weighted towards active compounds, which were near 0.47% of everything screened.
AID inh: Primary qHTS assay for inhibitors of Activation Induced Cytidine Deaminase (AID): AID signal; AID deamination FRET fluorescence, UDG-coupled, 4 h; Potency, µM (highest dose often 115 µM), hits mostly inhibitors; 0.32% of 91,000 active; AID 1347428, 2020; also: nearly all actives have a fitted effect of over 25% in size
Target sequence (Q9GZX7 whole entry, looked up): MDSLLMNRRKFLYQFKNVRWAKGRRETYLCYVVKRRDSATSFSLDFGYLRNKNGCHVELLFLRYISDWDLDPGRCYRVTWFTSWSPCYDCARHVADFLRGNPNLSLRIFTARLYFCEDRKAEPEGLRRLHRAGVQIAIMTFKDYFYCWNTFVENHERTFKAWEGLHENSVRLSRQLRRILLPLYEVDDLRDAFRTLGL
UDG counter: Primary qHTS assay for inhibitors of Activation Induced Cytidine Deaminase (AID): UDG Counterscreen signal; Potency, µM (top dose mostly 115 µM), hits mostly inhibitors; FRET deamination/UDG coupled assay, UDG read, 4 h; 0.14% of 91,000 active; Uracil-DNA glycosylase; also: nearly all actives have a fitted effect of over 65% in size
Each line names hits and unclear results; the compound was inactive in the other large screens. Calls follow the shape of the dose curve; as a rule, active = well fitted curve in the direction sought with a large enough effect; inconclusive = small, poorly fitted or top-dose-only effect, or another doubt; inactive = no such curve, though single readings can be large; an effect the other way counts as inactive or inconclusive.

O=C(Nc1ccc(OC(F)(F)F)cc1)C1CCN(S(=O)(=O)c2cccs2)CC1	UDG counter inconclusive
Cc1csc(CCCCNC(=O)C2(c3ccc(Br)cc3)CC2)n1	none
COc1ccccc1C(=O)Nc1ccc(C(=O)OCc2cc(=O)n3nc(C)sc3n2)cc1	AID inh 28µM
CN1C(=O)Cc2cc(S(=O)(=O)CCC(=O)N3CCN(c4ccccc4F)CC3)ccc21	UDG counter inconclusive
Cc1ccc(C(NC(=O)COc2ccccc2)c2cccs2)cc1 (stereo unspecified)	none
CCCc1nnc(NC(=O)C2(c3ccc(Cl)cc3)CCC2)s1	none
COc1ccccc1C(=O)NC1=C(C)Nc2ncnn2C1c1c[nH]c2ccccc12 (stereo unspecified)	none
CCCc1c(C)nc2ncnn2c1Nc1ccc(C)cc1	none
Cn1c(=O)c2c(-c3ccccc3)n3c(c2n(C)c1=O)C(c1cc(Cl)ccc1O)Nc1ccccc1-3 (stereo unspecified)	UDG counter inconclusive
CCOc1cccc2c(C)nc(Nc3nc(C)c(CC)c(=O)[nH]3)nc12	AID inh 50µM
CCOc1ccccc1OCCCn1c(-c2ccc(Cl)cc2)nc2ccccc2c1=O	none
CN(Cc1ccsc1)C(=O)c1ccc(C#N)cc1	none
COc1ccc(CNC(=O)C(=O)NCC(c2ccc3c(c2)OCO3)N2CCOCC2)cc1 (stereo unspecified)	none
CCc1ccc(S(=O)(=O)c2nnn3c2nc(N2CCC(C(N)=O)CC2)c2cc(Cl)ccc23)cc1	AID inh 25µM
Cc1ccc(NC(=O)COc2ccc(-c3nn(C)c(=O)c4ccccc34)cc2)cc1	AID inh inconclusive
COc1cccc(-c2nc(N3CCCCCC3)c3ccccc3n2)c1O	AID inh inconclusive, UDG counter 89µM
O=C(c1ccc2c(Cl)c3c(nc2c1)CCCC3)N1CCN(c2ccc(Cl)cc2)CC1	none
Cc1cccc(OCC(=O)Nc2cc(-c3nn(C)c(=O)c4ccccc34)ccc2N2CCOCC2)c1	AID inh inconclusive, UDG counter 89µM
CCC1CCc2c(sc(NC(=O)c3c(-c4ccccc4)noc3C)c2C(=O)OC)C1 (stereo unspecified)	none
O=C(COC(=O)C(Cc1ccccc1)N1C(=O)C2C3CC(C(Br)C3Br)C2C1=O)c1ccc([N+](=O)[O-])cc1 (stereo unspecified)	none
CC(C)(C)C1CCc2c(sc(NC(=O)c3ccccc3F)c2C(=O)NCc2ccco2)C1 (stereo unspecified)	AID inh 11µM
CCN1c2cc(C)ccc2-n2cccc2C12CCN(C(=O)Nc1cc(OC)c(OC)c(OC)c1)CC2	AID inh inconclusive, UDG counter 89µM
Cc1cc(C)cc(CCCCCCCCCCCC(=O)O)c1	AID inh 79µM
COc1ccccc1C(=O)Oc1c(Sc2ccccc2)c(C)nn1-c1ccccc1	AID inh 45µM, UDG counter inconclusive
Cc1[nH]c(C#N)c(C)c1C=O	none
Cc1nc2nc(NC(=O)c3ccc(C(C)(C)C)cc3)[nH]n2c(=O)c1Cc1ccccc1	AID inh inconclusive
COc1cccc(N2CCN(C(=O)c3ccc4c(Cl)c5c(nc4c3)CCCC5)CC2)c1	AID inh 20µM
COc1ccc(-c2c3c(=O)n(C)c(=O)n(C)c3c3n2-c2ccccc2NC3c2ccccc2OC)cc1 (stereo unspecified)	AID inh inconclusive, UDG counter 79µM
Cc1ccccc1CSCC(=O)O	none
COc1ccc(C(=O)Nc2ccc(NC(=O)c3cccs3)cc2)cc1OC	AID inh 63µM
COCCCNC(=O)CSc1ccc(C)cc1	none
Cc1cc(Oc2cc(C#N)c(C#N)cc2Oc2cc(C)c(Cl)c(C)c2)cc(C)c1Cl	none
Cc1ccc2c(CN3C(=O)NC4(CCCC4)C3=O)cc(=O)oc2c1	none
O=C(Nc1cccc(C(F)(F)F)c1)C1CCN(S(=O)(=O)c2cccs2)CC1	AID inh inconclusive, UDG counter 79µM
COc1ccccc1C(=O)Nc1nc2nc(C)c(Cc3ccccc3)c(=O)n2[nH]1	AID inh 35µM
COc1ccc(OC)c(-c2cc3ccc(OS(C)(=O)=O)cc3oc2=O)c1	none
Cc1ccc(C(=O)Nc2sc3c(c2C(=O)NCc2ccco2)CCC(C(C)(C)C)C3)cc1 (stereo unspecified)	none
CC1CCN(c2nc3c(S(=O)(=O)c4ccccc4)nnn3c3ccc(Cl)cc23)CC1	AID inh inconclusive
Cc1cccc(C)c1NC(=O)c1cc(S(=O)(=O)N2CCCc3ccccc32)ccc1F	UDG counter 89µM
COc1ccc(N(CC(=O)Nc2ccccc2C(=O)NCC2CCCO2)S(C)(=O)=O)cc1OC (stereo unspecified)	none
COc1cc(C2CC(=O)Nc3n[nH]c(Nc4ccccc4)c32)cc(OC)c1OC (stereo unspecified)	none
CC(CNC(=O)CCC1CCCC1)NC(=O)CCC1CCCC1 (stereo unspecified)	none
COC(=O)c1cn(CC(=O)Nc2ccccc2)c2ccccc12	none
N[C@@H](CCC(=O)N[C@H](CSN=O)C(=O)NCC(=O)O)C(=O)O	none
CCCCOc1ccc(C(=O)NCCc2csc(-c3cccc(F)c3)n2)cc1	none
COc1ccc(CNCCC(c2ccc3c(c2)OCO3)c2ccccc2OC)cc1 (stereo unspecified)	AID inh 50µM
CC(=O)[C@]1(O)Cc2c(O)c3c(c(O)c2[C@@H](O[C@H]2C[C@H](N)[C@H](O)[C@H](C)O2)C1)C(=O)c1ccccc1C3=O	AID inh 11µM
NNc1nncc2ccccc12	AID inh 45µM, UDG counter 35µM
Cc1ccc(-c2csc(Nc3ccc(S(=O)(=O)Nc4nc(C)cc(C)n4)cc3)n2)cc1	UDG counter inconclusive
CN1CCN(c2ccc(NC(=O)c3cccc(S(=O)(=O)NCc4ccco4)c3)cc2)CC1	none
[N-]=[N+]=Nc1ccc(C(=O)CSC[C@H](NC(=O)CC[C@H](N)C(=O)O)C(=O)NCC(=O)O)cc1	AID inh 89µM
O=[N+]([O-])c1cccc2ccc(/C=C/c3cccc(F)c3)nc12	none
Cc1ccccc1OCCOC(=O)c1n[nH]c(=O)c2ccccc12	none
COc1ccc(Br)cc1CNC(=O)c1cnc2sc(N3CCCCCC3)nn2c1=O	AID inh 18µM
COc1cccc(CNC(=O)C2CCCN(c3nc4ccccc4n4cccc34)C2)c1 (stereo unspecified)	none
CSCCCNC(=S)Nc1ccc(F)c(Cl)c1	none
CC(C)c1ccc(/C=C(/C#N)c2nc3ccccc3o2)cc1	none
Cc1ccc(NC(=O)c2cc(S(=O)(=O)N3CCCc4ccccc43)ccc2F)cc1F	UDG counter inconclusive
Cc1ccc(-c2nonc2NC(=O)c2cccs2)cc1	none
CC(C)Oc1ccc(C(=O)NCCc2csc(-c3cccc(F)c3)n2)cc1	AID inh 45µM
Cc1ccccc1C1CC(=O)N(c2ccc(C(F)(F)F)cc2)C2=C1C(=O)CCC2 (stereo unspecified)	none
O=C(c1ccc2c(Cl)c3c(nc2c1)CCCC3)N1CCN(c2cccc(C(F)(F)F)c2)CC1	none
CCOc1ccccc1OCCCCn1c(-c2ccc(Cl)cc2)nc2ccccc2c1=O	AID inh 32µM
Cc1ccc(C)c(OCC(=O)Nc2ccc(Br)cc2C(=O)O)c1	AID inh 56µM
CNC(=O)c1ccc(CN(C)CCc2cccs2)cc1	none
Cc1cccc(N(CC(=O)NCCc2ccccc2)S(=O)(=O)c2ccccc2)c1C	none
Cc1ccc(Sc2c(C)nn(-c3ccccc3)c2OC(=O)CC(C)C)cc1	AID inh inconclusive
Cc1ccc(-c2noc(-c3cccc(F)c3)n2)cc1	none
Cc1ccc(-c2coc3cc4oc(=O)cc(-c5ccccc5)c4cc23)cc1	none
COc1ccc(CC(=O)n2nc(-c3cccc(C)c3)nc2N)cc1	none

Bioassay records as filed in PubChem.
